Assay outcomes deposited in PubChem BioAssay by several laboratories.
eLon inh: inhibitors of E. coli Lon protease. P0A9M0. purified E. coli Lon protease, fluorescence polarization. inhibition, % at 7.94 µM. actives 0.42% (n = 360,000). AID 602123; in the data active = inhibition above about 13%, passing the limit was not always enough;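 note: 0% = enzyme with probe and DMSO and 100% = no enzyme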
EBV gp42 inh: inhibitors of Epstein-Barr virus glycoprotein 42 | Q1HVG2 | Fluorescence polarization binding assay, mP read-out | inhibition, % (tested at 21.74 µM) | actives 0.42% (n = 220,000) | AID 1085; in the data active = inhibition above about 50%
Target sequence (Q1HVG2 whole entry, looked up): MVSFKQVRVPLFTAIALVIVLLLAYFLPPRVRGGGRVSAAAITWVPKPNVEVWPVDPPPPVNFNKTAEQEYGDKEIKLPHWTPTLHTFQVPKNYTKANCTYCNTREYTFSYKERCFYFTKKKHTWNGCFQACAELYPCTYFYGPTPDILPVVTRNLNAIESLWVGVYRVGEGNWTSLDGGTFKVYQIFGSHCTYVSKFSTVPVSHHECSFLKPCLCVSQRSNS
GLD-1 RNA inh: GLD-1-TGE RNA interaction inhibition (C. elegans); Q17339; purified GLD-1 + fluorescein TGE RNA, fluorescence polarization; inhibition, % at 5.96 µM; actives 0.44% (n = 320,000);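 active = percent inhibition above a per-plate cutoff, the plate mean of test compounds plus 3 SD, cut at about 30% in these data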;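 note: 0% = DMSO wells with GLD-1 and probe and 100% = wells lacking GLD-1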
Bcl-xL primary: Bcl-xL (human) inhibition; inhibition, % at 10.9 µM; Q07817; GST-Bcl-xL / FITC-Bim BH3 peptide fluorescence polarization; actives 0.7% (n = 320,000); AID 2129;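 active = inhibition above the mean of all tested compounds plus 3 SD, cutoff set per campaign, cut at about 30% in these data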;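 note: 0% = DMSO wells and 100% = unlabeled Bim-BH3 peptide competitor; inhibitors lower millipolarization by displacing the labeled peptide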
MEX-5 binding: C. elegans MEX-5 TCR-2 RNA binding activity. Q9XUB2. MEX-5/FITC-TCR2 RNA binding, fluorescence polarization; active compounds read low. activity score (negative = inhibition of binding), % at 10 µM. actives 0.38% (n = 300,000);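 active = inhibition past about -25% in most replicates, and total fluorescence under double the plate's negative control median, limit read from the data; inconclusive = replicates evenly split on the limit, or fluorescence at least double controls; inactive = too little inhibition in most replicates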;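 note: 0% = DMSO and -100% = 5 µM competing unlabeled TCR2 RNA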
Target sequence (Q9XUB2 whole entry, looked up): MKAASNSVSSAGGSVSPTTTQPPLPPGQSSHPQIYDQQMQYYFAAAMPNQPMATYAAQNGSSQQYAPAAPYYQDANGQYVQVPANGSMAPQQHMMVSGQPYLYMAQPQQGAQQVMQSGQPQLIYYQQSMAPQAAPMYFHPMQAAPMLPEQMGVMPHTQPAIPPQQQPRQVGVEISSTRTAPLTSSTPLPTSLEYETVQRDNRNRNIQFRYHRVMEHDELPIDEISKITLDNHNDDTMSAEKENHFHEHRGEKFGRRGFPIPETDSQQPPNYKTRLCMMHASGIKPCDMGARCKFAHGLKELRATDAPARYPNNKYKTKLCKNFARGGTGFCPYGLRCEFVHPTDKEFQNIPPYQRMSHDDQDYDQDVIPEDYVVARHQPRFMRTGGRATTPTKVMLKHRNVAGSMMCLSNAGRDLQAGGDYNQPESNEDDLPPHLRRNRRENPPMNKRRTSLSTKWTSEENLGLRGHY
MCL1 BIM primary: disrupts human MCL1 binding to BIM-BH3 peptide; Q07820; GST-MCL1 / FITC-Bim-BH3 fluorescence polarization; inhibition, % at 10.9 µM; actives 0.68% (n = 320,000); AID 2057;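 active = inhibition above the mean inhibition of all tested compounds plus 3 SD, set per campaign, cut at about 40% in these data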;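 note: 0% = DMSO wells and 100% = unlabeled Bim-BH3 peptide control; higher means more loss of mP so more displacement of Bim peptide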
BCLXL inh confirm: Bcl-xL (human) inhibition, MCL1 counter-screen confirmation. AID 2166. inhibition, % at 10.9 µM. actives 54% (n = 1,700). GST-Bcl-xL / FITC-Bim BH3 peptide FP binding. shares compounds with MCL1 BIM primary;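 active = inhibition above a cutoff equal to the mean inhibition of all tested compounds plus 3 SD, cut at about 30% in these data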;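 note: 0% = DMSO wells and 100% = unlabeled Bim BH3 control peptide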
MCL1 inh confirm: MCL1-BIM-BH3 interaction inhibition, confirmation | GST-MCL1 / FITC-Bim-BH3 fluorescence polarization | shares compounds with MCL1 BIM primary | actives 61% (n = 1,700) | inhibition, % at 10.9 µM | AID 2168;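 active = inhibition above the average of all tested compounds plus 3 SD, cut at about 40% in these data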;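 note: 0% = DMSO wells and 100% = unlabeled Bim-BH3 control peptide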
Numbers without * were called inactive; ! = not active in a repeat. An excerpt weighted towards active compounds, which were near 1.4% of everything screened.

How did COC(=O)c1c(Cl)c2n3ccccc3c(C)c(-c3ccccc3)c-2c1C(=O)OC do in these assays?
eLon inh: 19.8; EBV gp42 inh: 97.3*; GLD-1 RNA inh: 178.6*; Bcl-xL primary: 171.6*; MEX-5 binding: -40.6*; MCL1 BIM primary: active; BCLXL inh confirm: 37.5*; MCL1 inh confirm: 34.8

How did Cc1ccc2nc(-c3ccc(-c4cccc(Cl)c4)cc3)c(NCc3ccccc3)n2c1 do in these assays?
eLon inh: -3.8; GLD-1 RNA inh: 1.2; Bcl-xL primary: 50.4*; MEX-5 binding: 3.7; MCL1 BIM primary: 78.1*; BCLXL inh confirm: 23.6; MCL1 inh confirm: 19.2

How did C[C@H](O)[C@@H]1C(=O)N2CCc3ccc(N4CCOCC4)cc3[C@@H]2C[C@@H]1N(C)C(=O)Nc1ccccc1 do in these assays?
eLon inh: 2.6

How did COc1ccc(C2C(C(=O)c3ccco3)=C(O)C(=O)N2c2nnc(C)s2)cc1 (stereo not given) do in these assays?
eLon inh: 0.8; EBV gp42 inh: 42.8; GLD-1 RNA inh: 23.9; Bcl-xL primary: 25.8; MEX-5 binding: -5.8; MCL1 BIM primary: 32.0

What do the screens show for `O=C(Nc1nnc(C2CC2)s1)c1ccc(Cl)nc1`?
eLon inh: -13.3; GLD-1 RNA inh: 0.5; Bcl-xL primary: 1.2; MCL1 BIM primary: 177.6*; BCLXL inh confirm: -0.9; MCL1 inh confirm: -0.3

Results for Nc1ccc(S(=O)(=O)Nc2nc3ccccc3o2)cc1 ?
eLon inh: -11.8; GLD-1 RNA inh: 3.3; Bcl-xL primary: 15.8; MEX-5 binding: -3.3; MCL1 BIM primary: 45.3*; BCLXL inh confirm: 28.2; MCL1 inh confirm: 47.4*

How did Cc1cc(C(=O)NN)n[nH]1 do in these assays?
eLon inh: 0.7; EBV gp42 inh: -15.7; GLD-1 RNA inh: 2.9; Bcl-xL primary: 3.1; MEX-5 binding: 3.8; MCL1 BIM primary: 56.1*; BCLXL inh confirm: 1.3; MCL1 inh confirm: 7.0

Results for CCN(CC)C(=O)CSc1ncnc2c(-c3cccs3)nsc12 ?
eLon inh: -16.0; EBV gp42 inh: -15.2; GLD-1 RNA inh: 16.5; Bcl-xL primary: 35.0*; MCL1 BIM primary: 63.9*; BCLXL inh confirm: 13.8; MCL1 inh confirm: 31.9

How did CN1CCC2(CC1)C1CN(C)CC=C1C(C#N)=C(N)C2(C#N)C#N (stereo not given) do in these assays?
eLon inh: -0.4; EBV gp42 inh: 75.7*!; GLD-1 RNA inh: 20.1; Bcl-xL primary: 120.3*; MEX-5 binding: inconclusive; MCL1 BIM primary: 139.7*; BCLXL inh confirm: 117.4*; MCL1 inh confirm: 145.7*

What do the screens show for `COc1ccc(NS(=O)(=O)c2ccc(NC(=S)NC(=O)c3cccc(F)c3)cc2)nn1`?
eLon inh: -2.0; EBV gp42 inh: -12.4; GLD-1 RNA inh: -4.0; Bcl-xL primary: 9.9; MEX-5 binding: -1.4; MCL1 BIM primary: 41.8*; BCLXL inh confirm: 20.7; MCL1 inh confirm: 11.4

What do the screens show for `CCc1c(C)nc(SCC(N)=O)c(C#N)c1C`?
eLon inh: -0.5; EBV gp42 inh: -32.3; GLD-1 RNA inh: -0.1; Bcl-xL primary: 1.9; MEX-5 binding: 1.1; MCL1 BIM primary: 3.9

How did COc1ccc(-n2c(C)ccc2-c2ccccc2)cn1 do in these assays?
eLon inh: 29.2; GLD-1 RNA inh: 89.0*; Bcl-xL primary: 106.6*; MEX-5 binding: -0.5; MCL1 BIM primary: 127.9*; BCLXL inh confirm: 88.8*; MCL1 inh confirm: 108.3*

How did CCCN(CC(=O)Nc1ccccc1OC)C(=O)CSC(=S)N1CCCC1 do in these assays?
eLon inh: 8.1; GLD-1 RNA inh: 2.4; Bcl-xL primary: 7.9; MCL1 BIM primary: 2.7

Results for CC(OC(=O)C1CCN(c2ccc(C(F)(F)F)cn2)CC1)C(=O)Nc1cccc([N+](=O)[O-])c1 (stereo not given) ?
eLon inh: -5.5; GLD-1 RNA inh: 0.8; Bcl-xL primary: -13.4; MCL1 BIM primary: -12.7

Results for O=C(/C=C/c1ccc(Br)o1)OCc1nc2ccsc2c(=O)[nH]1 ?
eLon inh: -22.7; GLD-1 RNA inh: 12.0; Bcl-xL primary: 27.5; MEX-5 binding: 0.7; MCL1 BIM primary: 48.7*; BCLXL inh confirm: 37.5*; MCL1 inh confirm: 86.5*

Results for CC(=O)N1CCN(c2nc(CC(C)C)c3c(c2C#N)CCC3)CC1 ?
eLon inh: 6.1; EBV gp42 inh: 4.4; GLD-1 RNA inh: 156.9*; Bcl-xL primary: 166.4*; MEX-5 binding: -0.8; MCL1 BIM primary: active; BCLXL inh confirm: 19.0; MCL1 inh confirm: 30.2

What do the screens show for `O=C1C2CC=C(Cl)CC2C(=O)N1CCc1c[nH]c2ccccc12` (stereo not given)?
eLon inh: 3.4; EBV gp42 inh: -4.4; GLD-1 RNA inh: -3.4; Bcl-xL primary: -1.4; MEX-5 binding: -2.2; MCL1 BIM primary: 0.5

What do the screens show for `C(=N\NC1=Nc2cccc3cccc1c23)/c1ccccn1`?
eLon inh: -42.7; EBV gp42 inh: -69.3; MEX-5 binding: -4.1

Results for Cn1nc(C(C)(C)C)cc1NC(=O)C1(C)CCN1C(=O)CC(c1ccccc1)c1ccccc1 (stereo not given) ?
eLon inh: -17.6

Results for COc1ccc(C2=CC3=C(Br)C(=O)C(C)(OC(=O)c4ccco4)C(=O)C3=CO2)cc1 (stereo not given) ?
eLon inh: -42.9; EBV gp42 inh: 11.4; GLD-1 RNA inh: 20.2; Bcl-xL primary: 42.3*; MEX-5 binding: -47.5*; MCL1 BIM primary: 54.2*; BCLXL inh confirm: 34.8*; MCL1 inh confirm: 76.4*

How did O=C(O)CC/C(=C\c1ccc(Cl)c([N+](=O)[O-])c1)c1nc2ccccc2s1 do in these assays?
eLon inh: 1.5; EBV gp42 inh: -11.3; GLD-1 RNA inh: -8.5; Bcl-xL primary: 8.2; MEX-5 binding: 2.0; MCL1 BIM primary: 6.1

What do the screens show for `CC(=O)N1CCc2cc(C(=O)CN3CCN(c4ccccn4)CC3)ccc21`?
eLon inh: -3.0; EBV gp42 inh: 4.3; GLD-1 RNA inh: 3.1; Bcl-xL primary: 3.9; MEX-5 binding: 3.4; MCL1 BIM primary: 1.5

Results for COCc1c(C(=O)OCc2nc3ccsc3c(=O)[nH]2)oc2ccccc12 ?
eLon inh: 4.5; GLD-1 RNA inh: 5.4; Bcl-xL primary: 2.0; MCL1 BIM primary: 10.6
